Screening results: PubChem BioAssay, several laboratories
Exocytosis inh – LAMP-1 surface exposure blockers, TALL-104 cells – cell-based, flow cytometry, MLPCN library, primary screen. hit rate 0.66% among 360,000. TALL-104 LAMP-1 surface exposure; cells stimulated with thapsigargin and PMA. inhibition, % at 10 µM;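 active means inhibition above about 55%, limit read from the data; inconclusive means no clear call, values can overlap the other calls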
M18AAP inhibitor – PfM18AAP inhibitors, malaria aminopeptidase, primary screen, biochemical, QFRET, recombinant enzyme; M18 aspartyl aminopeptidase (Plasmodium falciparum 3D7); H-Glu-NHMec fluorogenic cleavage; inhibition, % at 7.35 µM; hit rate 1.2% among 290,000; AID 1822, 2009;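 active means inhibition above the campaign mean inhibition over all tested compounds plus 3 SD, cut at about 28% in these data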;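 further: 0% = plate median of test compound wells and 100% = 2 mM ZnCl2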
ABHD5-PLIN5 inh – ABHD5-PLIN5 interaction inhibitors, primary screen, cell lysate, split luciferase complementation, luminescence. Split G. princeps luciferase complementation, 4 h. hit rate 0.78% among 360,000. AID 602281, 2012. Perilipin-5 (Homo sapiens) + 1-acylglycerol-3-phosphate O-acyltransferase ABHD5 (Homo …. inhibition, % at 4 µM;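 active means inhibition above the mean inhibition across every tested compound plus 3 SD, cut at about 22% in these data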;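 further: 0% = DMSO only wells and the 100% control is not disclosed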
Target sequence (Q00G26 whole entry, looked up): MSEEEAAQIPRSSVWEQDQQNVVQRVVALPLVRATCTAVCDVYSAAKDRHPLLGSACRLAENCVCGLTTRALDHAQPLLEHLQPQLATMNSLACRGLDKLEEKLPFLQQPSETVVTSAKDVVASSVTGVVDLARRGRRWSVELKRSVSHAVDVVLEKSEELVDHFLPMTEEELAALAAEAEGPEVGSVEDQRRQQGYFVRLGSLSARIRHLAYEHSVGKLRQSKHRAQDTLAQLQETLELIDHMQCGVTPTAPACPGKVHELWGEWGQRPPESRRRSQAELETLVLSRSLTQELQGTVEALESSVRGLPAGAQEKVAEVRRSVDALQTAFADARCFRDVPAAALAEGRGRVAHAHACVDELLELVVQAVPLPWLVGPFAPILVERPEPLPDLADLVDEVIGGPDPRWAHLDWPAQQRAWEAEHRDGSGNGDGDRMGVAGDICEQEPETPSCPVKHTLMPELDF
Target sequence (Q8WTS1 whole entry, looked up): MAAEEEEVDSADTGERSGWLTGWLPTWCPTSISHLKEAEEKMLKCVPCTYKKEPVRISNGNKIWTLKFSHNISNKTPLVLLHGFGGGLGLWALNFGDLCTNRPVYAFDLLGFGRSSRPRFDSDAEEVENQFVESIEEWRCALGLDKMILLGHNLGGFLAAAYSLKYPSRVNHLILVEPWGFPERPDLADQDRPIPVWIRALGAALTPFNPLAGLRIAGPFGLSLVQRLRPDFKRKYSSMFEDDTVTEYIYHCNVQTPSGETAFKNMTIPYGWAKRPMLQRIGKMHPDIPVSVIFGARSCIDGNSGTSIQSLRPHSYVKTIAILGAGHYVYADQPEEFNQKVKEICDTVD
Platelet DG rel – inhibitors of platelet dense granule secretion, primary screen, cell-based, MLPCN, human platelets | human platelet-rich plasma, SFLLRN dense granule ATP release, luminescence | inhibition, %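 (compounds screened at 7.5 µM in platelet-rich plasma)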 | hit rate 0.22% among 300,000 | AID 1663, 2009;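 active means mean replicate score, as percent of positive control, at or above 50; inconclusive means mean below 50 but at least one replicate at or above 50; inactive means mean and every replicate below 50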
Rce1 inh – yeast Rce1p protease inhibitors, primary screen, biochemical, fluorescence, cell-free homogeneous. CAAX prenyl protease 2 (Saccharomyces cerevisiae (strain ATCC 204508 / S288c)), Q03530. yeast membranes, quenched prenylated peptide cleavage fluorescence. calls only. hit rate 0.27% among 290,000;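 active means fall in fluorescence gain of 50% or more versus controls, with final raw signal at or below 3038400; inconclusive means same 50% fall but final raw signal above 3038400; inactive means fall in fluorescence gain under 50%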;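 further: plate controls were neutral control wells for no effect and wells lacking membranes for full effect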
The depositor's hits bear a star; i = inactive; ? = inconclusive; . = no result given; + = active, no number. In the library only some 2.6% were active in any assay of this set; here they are far more common.

SMILES	Exocytosis inh	M18AAP inhibitor	ABHD5-PLIN5 inh	Platelet DG rel	Rce1 inh
Cc1ncsc1C(=O)Nc1nc2c(s1)CCCC2	0	2	-3	61*	i
O=C(CN1CCN(c2ccccc2)CC1)N1N=CCC1c1ccccc1 (configuration not stated)	4	-1	10	78*	i
O=C(O)CC/C(=N\Nc1ccc([N+](=O)[O-])cc1S(=O)(=O)N1CCOCC1)c1cccs1	-6	30*	-1	5	i
Cc1ccc(S(=O)(=O)N2C[C@H]3n4c(=O)ccc(=O)n4C[C@H](OC(=O)NCc4ccccc4)[C@@]3(O)C2)cc1	-4	.	19	.	.
Cc1cc(C)c2sc(NNC(=O)c3ccc(S(=O)(=O)N4CCc5ccccc5C4)cc3)nc2c1	0	23	30*	6	i
CNC(=S)NNc1nncc2ccccc12	-3	30*	-2	4	i
C#CCOCCOCCOCCNc1nc(N2CCN(C(=O)[C@H](Cc3cc4ccccc4[nH]3)n3cc([C@@H](N)CC(C)C)nn3)CC2)nc(N2CCN(C(=O)[C@H](Cc3cc4ccccc4[nH]3)n3cc([C@@H](N)CC(C)C)nn3)CC2)n1	3	0	51*	6	i
COc1cc(N=Nc2ccc(Br)cc2)cc(C=O)c1O	105*	.	0	.	.
O=C(C[n+]1ccc(/C=C/c2ccccc2)cc1)c1ccc2c(c1)OCCO2	1	-14	23*	-2	i
COc1ccc(OC)c2c1nc1n2CCS1	4	-3	1	-1	i
N#Cc1c(-c2ccncc2)c2c([nH]c1=S)CCCC2	12	11	-13	-44	i
O=C(Nc1nc(-c2ccccc2)cs1)c1ccc(N2CCOCC2)c([N+](=O)[O-])c1	84*	2	10	10	i
Clc1ccc2nc(-c3ccco3)c(Cc3ccsc3)n2c1	53	.	49*	.	.
CC(C)c1c(C(=O)N/N=C/c2ccc(OCc3ccc(F)cc3)cc2)nnn1-c1nonc1N	-1	2	13	-6	i
Cn1c(SCc2ccc(C#N)cc2)nnc1-c1ccncc1	-7	0	-5	1	i
Cc1cc(N2CCOCC2)n2cc(-c3ccc(F)cc3)nc2n1	0	3	-2	8	i
COCC1CCN(Cc2c(C(=O)N3CCc4ccccc4C3)nc3ccc(Cl)cn23)C1 (configuration not stated)	-9	7	7	-3	i
Nc1ccc(-c2nc3cc(N)ccc3n2CCO)cc1	-1	2	4	-4	i
C#CCOCCOCCOCCNc1nc(N2CCN(C(=O)[C@H](CCC(=O)O)n3cc([C@@H](N)CCCCN)nn3)CC2)nc(N2CCN(C(=O)[C@H](CCC(=O)O)n3cc([C@@H](N)CCCCN)nn3)CC2)n1	-1	.	0	.	.
c1ccc(Nc2ccnc(Nc3ccccc3)n2)cc1	24	0	-2	1	i
N#CC1(c2cccc(Br)c2)C(=O)Nc2ccccc21 (configuration not stated)	2	.	-6	.	.
CC(C)(C)n1nnnc1C(c1ccncc1)N1CCN(c2ccc(O)cc2)CC1 (configuration not stated)	0	30*	1	11	i
CCn1c2ccccc2c2n[nH]c(=S)nc21	2	7	-10	3	i
O=C(Cc1ccccc1)N1CCNCC1	4	-3	-1	14	i
Fc1ccc2c(c1)Sc1ccc(Cl)cc1CC2N1CCN(CCC2OCCO2)CC1 (configuration not stated)	44	.	12	10	i
SMILES	Exocytosis inh	M18AAP inhibitor	ABHD5-PLIN5 inh	Platelet DG rel	Rce1 inh
COc1cccc(COc2ccc3c(C)cc(=O)oc3c2)c1	14	0	10	3	i
COc1cccc(/C=C/C(=O)OCC(=O)Nc2ccc(Cl)c(S(=O)(=O)N(C)C)c2)c1OC	0	2	-3	-2	+
COc1ccc(N(CCN2C(=O)c3ccccc3C2=O)C(=O)c2cccc([N+](=O)[O-])c2)cc1	0	-2	-2	4	i
COC(=O)/C(C#N)=C/c1ccc(-c2ccc(S(N)(=O)=O)cc2)o1	3	27	3	4	i
O=C(COc1ccccc1)Nc1cccc(-c2nc3cc4ccccc4cc3[nH]2)c1	30	4	8	26	+
Cc1cc(C(=O)NNc2ccccc2F)no1	-4	15	-1	-2	i
COc1cc(/C=C2\CC/C(=C\c3ccc(OCCO)c(OC)c3)C2=O)ccc1OCCO	1	10	22	4	.
Cc1nn(CC(=O)Nc2cccnc2)c(C)c1[N+](=O)[O-]	-5	-5	1	61*	i
O=C(Nc1ccc([N+](=O)[O-])cc1)C(=O)Nc1cccc(C(=O)O)c1	4	-8	3	83*	i
O=C(CN(C1CCCCC1)C1CCCCC1)N1CCc2ccccc2C1	-3	3	15	-3	+
N#CC1=C(S)N(c2ccc(F)cc2)C2(CCCCC2)NC1=O	81*	-3	-3	-5	i
COc1ccccc1NS(=O)(=O)c1cccc(C(=O)N/N=C(\C)c2ccc(-n3ccnc3)cc2)c1	0	30*	1	-1	i
Nc1ccc(C(=O)OCC(=O)N2CCN(C(=O)c3ccco3)CC2)cc1[N+](=O)[O-]	0	-5	4	9	i
COc1ccc2c(c1)O/C(=C\c1ccco1)C2=O	22	4	9	-5	i
Cc1sc(NC(=O)c2ccccc2)c(C(=O)c2ccccc2)c1C	1	32*	-12	-5	i
c1ccc(C[n+]2cccc3c4ccccc4ccc32)cc1	7	4	6	-2	+
CCOC(=O)c1c(SCCN2CCCCC2)n(-c2ccccc2)c(=S)n(-c2ccccc2)c1=O	69*	.	12	.	.
COc1cc(C(c2sc3nc(C)nn3c2O)N2CCOCC2)cc(OC)c1OC (configuration not stated)	1	-4	6	67*	i
O=c1[nH][nH]c(=S)n1C1CCCCC1	.	58*	.	6	i
C=CCn1c(NC(=O)c2ccco2)nc2ccccc21	1	9	10	-13	.
CN(C)c1nc(SCC(=O)Nc2ccc(Cl)c(Cl)c2)nc(N2CCOCC2)n1	74*	-7	4	-7	i
CCOC(=O)c1c(C)nc(-c2ccccc2)nc1N	0	-1	-2	0	i
O=C(C(Cc1ccccc1)n1cccc1)N1CCN(c2ncccn2)CC1 (configuration not stated)	2	-3	6	50*	i
COc1ccccc1NC(=O)Cc1nnc(SCC(=O)Nc2ccccc2F)n1C	2	6	3	7	i
COc1cc(NC(=O)c2ccccc2)c(OC)cc1NC(=O)CSc1[nH]c(=O)cc(C)c1C#N	-5	7	-5	71*	i
CN(C)/C=C/C(=O)c1c(F)cccc1F	-5	3	-3	-1	i
COc1ccc(S(=O)(=O)N(Cc2ccccc2)c2ccccc2C(=O)Nc2ccccc2C(=O)NCc2ccco2)cc1	1	0	9	4	i
COc1ccccc1-n1nc(C)cc1N	-3	-1	-7	2	i
NN(Cc1ccccc1)C(=S)Nc1ccc(Cl)c(Cl)c1	61*	30*	-7	-2	i
